BRCA1 expr act = activators of BRCA1 expression; MCF7-BRCA1-FFLuc reporter, luminescence, 48 h; response scale: scaled: vehicle 0%, 10 µM genistein 100%; Potency, µM (series often up to 46.1 µM), hits mostly activators; 380,000 tested, 1.1% active; AID 624202; note: nearly all actives have a fitted effect of over 80% in size
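Quantitative HTS in MCF7 cells stably reporting BRCA1 expression via firefly luciferase. Compound treatment lasts 48 h at 37 °C in phenol-red free MEM. Activation is expressed relative to genistein at 10 microM and DMSO.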
Tb PFK inh = T. brucei PFK enzyme inhibition; Potency, µM (highest dose often 57.5 µM), usual class: inhibitors; O15648; 330,000 tested, 0.17% active; AID 485367; T. brucei PFK, ADP-Glo luminescence; note: nearly all actives have a fitted effect of over 60% in size
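PFK 1.25 nM, F6P 0.5 mM, ATP 0.1 mM, 0.1 M TEA pH 8.0, 5 mM MgCl2, 0.01% Tween20, 0.1% BSA; 45 min RT. ADP-Glo readout. qHTS titration up to 57 uM; curves fitted, compounds curve-classed.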
VDR inhibitor = vitamin D3 receptor (human) inhibition; P11473; Potency, µM, actives largely listed as inhibitors; AID 504847; 400,000 tested, 0.93% active; VDR-SRC2-3 peptide fluorescence polarization, 2 h
Target sequence (P11473 whole entry, looked up): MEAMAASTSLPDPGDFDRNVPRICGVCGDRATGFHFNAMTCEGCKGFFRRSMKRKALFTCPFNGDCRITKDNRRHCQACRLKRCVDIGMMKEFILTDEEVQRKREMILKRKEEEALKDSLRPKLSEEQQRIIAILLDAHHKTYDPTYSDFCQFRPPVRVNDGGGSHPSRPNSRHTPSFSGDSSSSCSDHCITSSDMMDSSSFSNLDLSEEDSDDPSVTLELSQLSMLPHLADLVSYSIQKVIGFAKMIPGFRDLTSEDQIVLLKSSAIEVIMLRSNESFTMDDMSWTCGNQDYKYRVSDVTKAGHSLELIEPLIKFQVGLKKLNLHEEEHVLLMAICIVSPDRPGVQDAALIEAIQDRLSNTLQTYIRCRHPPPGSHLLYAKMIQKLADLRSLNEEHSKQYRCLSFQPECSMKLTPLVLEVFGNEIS
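Fluorescence polarization assay measuring small-molecule disruption of VDR binding to the coregulator peptide SRC2-3. Compounds were pin-transferred (23 nl) into the reagent mix and incubated 2 h at room temperature before reading.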
PLK1 PBD block = blocks phosphopeptide binding to human PLK1 polo-box domain; P53350; Plk1 PBD binding of FITC phosphopeptide, fluorescence polarization; Potency, µM, usual class: inhibitors; 360,000 tested, 2.8% active; note: series mostly up to about 57 µM; nearly all actives have a fitted effect of over 65% in size
A number is an active result. An excerpt weighted towards active compounds, which were near 3.9% of everything screened. Calls come from the whole dose curve; as a rule, active = well fitted curve in the direction sought with a large enough effect; inconclusive = small, poorly fitted or top-dose-only effect, or another doubt; inactive = no such curve, though single readings can be large; an effect the other way counts as inactive or inconclusive.

Cc1cccc(N2CCn3c2nc2c3c(=O)n(CCCc3ccccc3)c(=O)n2C)c1 was read as VDR inhibitor inactive.
For O=C1C=CC(=O)c2c(O)c(CO)c(CO)c(O)c21 the results were BRCA1 expr act inactive, VDR inhibitor inconclusive and PLK1 PBD block 9.5µM.
For CCc1sc(C(=O)Nc2ccc3nc(C)sc3c2)cc1C the results were BRCA1 expr act 3.2µM, Tb PFK inh inactive, VDR inhibitor inactive and PLK1 PBD block inactive.
For CCOC(=O)c1ccccc1NC(=O)Cn1c(=O)n(Cc2nc(C)no2)c(=O)c2ccccc21 the results were VDR inhibitor inactive.
Screening Cc1ccc(N2Cc3ccccc3C2=O)cc1 returned BRCA1 expr act inconclusive, Tb PFK inh inactive, VDR inhibitor inactive and PLK1 PBD block inactive.
Screening COc1cc(C)nc(N2CCCC(C(=O)NC3CCC(C)CC3)C2)n1 (stereo not given) returned BRCA1 expr act 3.55µM, Tb PFK inh inactive, VDR inhibitor inactive and PLK1 PBD block inactive.
`COc1cccc(-n2nnnc2SCC(=O)Nc2ccccc2OC)c1` gave BRCA1 expr act inactive, Tb PFK inh inactive, VDR inhibitor inactive and PLK1 PBD block inactive.
`CCN(CC)CCN(C)C(=O)c1[nH]c(C(F)(F)F)nc1-c1ccccc1` gave BRCA1 expr act inactive and PLK1 PBD block inactive.
Screening CCNc1ccc2noc3c2c1C(=O)c1ccccc1-3 returned BRCA1 expr act inactive, Tb PFK inh inactive, VDR inhibitor inactive and PLK1 PBD block 1.06µM.
`Cc1cc(F)ccc1C(O)c1ncc(-c2cccc(OCc3ccccc3)c2)[nH]1` (stereo not given) gave BRCA1 expr act inactive and PLK1 PBD block inactive.
For CC(C)CCOc1ccc(Cn2c(=O)oc3ccccc32)cc1 the results were VDR inhibitor inactive.
`O=C(CSc1nccn1C1CCCC1)Nc1ccccc1` gave VDR inhibitor inactive.
`COc1nc(-c2ccccc2)ccc1-c1noc(-c2ccccc2)n1` gave BRCA1 expr act 6.31µM, Tb PFK inh inactive, VDR inhibitor inactive and PLK1 PBD block inactive.
`COc1ccc2nc(NC(=O)C3CCN(C(=O)c4ccco4)CC3)sc2c1` gave BRCA1 expr act 12.6µM, Tb PFK inh inactive, VDR inhibitor inactive and PLK1 PBD block inactive.
For CN(C)/C=C1\NC(=S)N(c2ccc(Cl)cc2)C1=O the results were BRCA1 expr act inactive, Tb PFK inh inactive, VDR inhibitor inactive and PLK1 PBD block 26.7µM.
`COc1ccccc1CNC(=O)CC(C)C` gave BRCA1 expr act inactive, Tb PFK inh inactive, VDR inhibitor inconclusive and PLK1 PBD block 12µM.
Cc1nc2nc(CCNS(=O)(=O)c3ccc(Cl)cc3)cn2nc1C was read as BRCA1 expr act inactive, Tb PFK inh inactive, VDR inhibitor 89µM and PLK1 PBD block inactive.
Screening Cn1ccc2c([N+](=O)[O-])cccc2c1=O returned BRCA1 expr act inactive, Tb PFK inh inactive, VDR inhibitor inactive and PLK1 PBD block 30µM.
Cc1ccc(S(=O)(=O)N2CCCc3cc(NC(=O)c4c(F)cccc4F)ccc32)cc1 was read as BRCA1 expr act inactive, Tb PFK inh inactive, VDR inhibitor inactive and PLK1 PBD block 26.7µM.
For Cc1ccc(-c2nc3ccccc3n2C(C)C(=O)NC(C)(C)C)cc1 (stereo not given) the results were PLK1 PBD block inactive.
Screening CC(C(=O)O)C1CCC2C3CC=C4CC(O)CC[C@@]4(C)C3CC[C@]12C (stereo not given in full) returned VDR inhibitor inactive.
For O=C1NC(c2ccccc2)Nc2c1sc(=S)n2-c1ccccc1 (stereo not given) the results were BRCA1 expr act inactive, Tb PFK inh inactive, VDR inhibitor inactive and PLK1 PBD block 21.2µM.
For CCCCCn1c(SCCc2ccccc2)nc2c1c(=O)[nH]c(=O)n2C the results were BRCA1 expr act inactive, Tb PFK inh inactive, VDR inhibitor inactive and PLK1 PBD block inactive.
O=C(N/N=C/C=C/c1ccco1)c1cccc([N+](=O)[O-])c1 was read as BRCA1 expr act inactive, Tb PFK inh inactive, VDR inhibitor inactive and PLK1 PBD block inactive.
`COCCNC(=S)Nc1ccc(Cl)c(Cl)c1` gave BRCA1 expr act inactive, Tb PFK inh inactive, VDR inhibitor inactive and PLK1 PBD block inactive.
`NCCC[C@@H](CC(=O)N[C@@H]1CCCC[C@H]1C(=O)N[C@H](CC(=O)N[C@@H](CCC(=O)O)CC(=O)O)Cc1c[nH]c2ccccc12)NC(=O)C[C@H](CO)NC(=O)[C@@H]1CNCC[C@H]1N` gave VDR inhibitor inactive.
`C=CCn1c(SCC(=O)Nc2cc(C)on2)nc2sc3c(c2c1=O)CCCC3` gave BRCA1 expr act inactive, Tb PFK inh inactive, VDR inhibitor inactive and PLK1 PBD block 27µM.
COc1cc(OC)c(-n2cc(-c3ccc(OC)c(OC)c3)[nH]c2=S)cc1Cl was read as BRCA1 expr act inactive, Tb PFK inh inactive, VDR inhibitor inactive and PLK1 PBD block 30µM.
`N#CC1=C2SCN(C3CCCCC3)CN2C(=O)CC1c1ccc(Cl)cc1` (stereo not given) gave VDR inhibitor 22µM.
`Clc1ccc(SCNc2ccccc2Cl)cc1` gave BRCA1 expr act inactive, Tb PFK inh inactive, VDR inhibitor inconclusive and PLK1 PBD block 9.5µM.
`COCCNC(=O)/C(C#N)=C/c1ccccc1Br` gave BRCA1 expr act inactive, Tb PFK inh inactive, VDR inhibitor inactive and PLK1 PBD block 23.8µM.
`CC1=CC2=NC(=O)CC(C)(C(=O)N(CC(=O)NC3CCCC3)c3ccccc3C)N2C=C1` (stereo not given) gave BRCA1 expr act inactive, Tb PFK inh inactive, VDR inhibitor inactive and PLK1 PBD block 29.9µM.
O=C(CCN1CCCCC1)c1ccc2c(c1)OCO2 was read as BRCA1 expr act inactive, Tb PFK inh inactive, VDR inhibitor 44.7µM and PLK1 PBD block inconclusive.
CCCc1cc(=O)[nH]c(SCC(=O)Nc2sccc2C#N)n1 was read as BRCA1 expr act inactive, Tb PFK inh inactive, VDR inhibitor inactive and PLK1 PBD block inactive.
`C/C(Cl)=C/Cn1c(SCC(C)C)nc2c1c(=O)[nH]c(=O)n2C` gave BRCA1 expr act inactive, Tb PFK inh inactive, VDR inhibitor inactive and PLK1 PBD block inactive.
Screening CCCCC(=O)NNC(=S)NC(=O)c1ccc([N+](=O)[O-])cc1 returned BRCA1 expr act inactive, Tb PFK inh inactive, VDR inhibitor inconclusive and PLK1 PBD block 24µM.
`O=C(c1ccco1)n1nc(-c2ccccc2)nc1NCc1ccc(F)cc1` gave BRCA1 expr act inactive and VDR inhibitor inactive.
Screening COc1ccccc1-c1ccc2ncnc(N(C)Cc3ccco3)c2c1 returned VDR inhibitor 44.7µM.
C/C(=N\NC(=O)c1ccc(O)cc1)c1cccc(NC(=O)c2ccc(Cl)cc2)c1 was read as BRCA1 expr act 5.62µM, VDR inhibitor inactive and PLK1 PBD block inactive.
CCCn1c(SCC(=O)N2CCCC(C)C2)nnc1-c1cccnc1 (stereo not given) was read as BRCA1 expr act inactive, Tb PFK inh inactive, VDR inhibitor inactive and PLK1 PBD block 30µM.

High-throughput results: PubChem BioAssay, National Center for Advancing Translational Sciences (NCATS)
